# Results from PubChem BioAssay (Tox21).
# Several values for one entry are separate records, joined by “and”; a condition that tells them apart may be missing. Identical values can stand only once. Results filed as inconclusive are left out. A call without a number means that no potency is given here. Some compounds were tested as several samples or in several runs, with calls that do not always agree. Activity calls are given as the source filed them. Unless noted, calls follow the shape of the full dose curve.
# Columns and labels:
# [1] = qHTS assay to identify small molecule antagonists of the sonic hedgehog signaling (Shh) pathway (AID 1259369); also: nearly all actives have a fitted effect of over 45% in size; also: potency is read from the fitted curve at half-maximal effect
# How it was run: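 NIH/3T3 stable Gli1-Luc clone, 2,000 cells/well, 4hr settle; cpd + conditioned medium 24hr; Luc reagent 30min RT; luminescence.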
# [2] = qHTS assay to identify small molecule agonists of the androgen receptor (AR) signaling pathway in the presence of an antagonist - cell viability counter screen (AID 1259379; active = well fitted curve in the direction sought with a large enough effect in the repeat runs; an effect the other way counts as inactive or inconclusive; also: nearly all actives have a fitted effect of over 25% in size; also: potency is read from the fitted curve at half-maximal effect)
# How it was run: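 MDA-kb2 viability measured by CellTiter-Fluor fluorescence in the same wells as the luciferase signal; nilutamide 3.0uM final; 15-point compound titration; 16 hr at 37C.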
# [3] = biological target: Androgen receptor (Homo sapiens) (UniProt P10275); experiment: qHTS assay to identify small molecule agonists of the androgen receptor (AR) signaling pathway in the presence of an antagonist (AID 1259381); also: nearly all actives have a fitted effect of over 15% in size
# Androgen receptor (Homo sapiens), sequence (P10275 whole entry, looked up): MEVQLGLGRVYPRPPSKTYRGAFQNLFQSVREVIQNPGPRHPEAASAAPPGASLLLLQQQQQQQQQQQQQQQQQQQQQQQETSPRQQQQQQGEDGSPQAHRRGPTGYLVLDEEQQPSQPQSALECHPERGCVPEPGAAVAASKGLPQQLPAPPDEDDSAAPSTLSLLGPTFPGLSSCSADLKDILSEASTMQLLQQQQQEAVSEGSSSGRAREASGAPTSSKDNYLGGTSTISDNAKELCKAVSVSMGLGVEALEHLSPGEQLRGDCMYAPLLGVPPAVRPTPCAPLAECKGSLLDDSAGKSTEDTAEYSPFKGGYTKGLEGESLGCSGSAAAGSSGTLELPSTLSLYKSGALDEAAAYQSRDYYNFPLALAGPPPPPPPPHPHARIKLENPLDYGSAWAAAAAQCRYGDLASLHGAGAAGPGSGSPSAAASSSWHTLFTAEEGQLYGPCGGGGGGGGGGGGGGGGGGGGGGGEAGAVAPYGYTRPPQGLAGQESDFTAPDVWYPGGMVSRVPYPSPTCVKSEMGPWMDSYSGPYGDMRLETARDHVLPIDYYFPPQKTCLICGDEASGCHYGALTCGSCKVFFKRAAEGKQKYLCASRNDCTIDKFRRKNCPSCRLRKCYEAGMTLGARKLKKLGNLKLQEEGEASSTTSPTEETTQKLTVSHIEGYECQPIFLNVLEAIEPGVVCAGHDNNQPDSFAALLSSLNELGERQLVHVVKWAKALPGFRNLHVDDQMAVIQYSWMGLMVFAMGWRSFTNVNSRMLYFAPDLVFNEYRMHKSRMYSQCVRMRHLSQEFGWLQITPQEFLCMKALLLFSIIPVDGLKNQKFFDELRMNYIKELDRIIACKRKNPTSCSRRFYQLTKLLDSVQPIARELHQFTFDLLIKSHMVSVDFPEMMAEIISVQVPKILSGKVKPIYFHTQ
# How it was run: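 Luminescent ONE-Glo read, 30min at room temperature, follows 16hr compound exposure (15 concentrations) of MDA-kb2 cells at 37C, 0% CO2, with nilutamide added at 3.0uM final.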
# [4] = qHTS assay to identify small molecule antagonists of the estrogen receptor beta (ER-beta) signaling pathway - cell viability counter screen (AID 1259382; active = well fitted curve in the direction sought with a large enough effect in the repeat runs; an effect the other way counts as inactive or inconclusive; also: series mostly up to about 92 µM; nearly all actives have a fitted effect of over 55% in size)
# How it was run: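 Readout: luminescence, CellTiter-Glo, same wells as bla assay. System: ER-beta-UAS-bla GripTite HEK293T, 2% charcoal-stripped FBS. Exposure: compounds plus 1nM 17-beta-estradiol, 16 hr, 37C.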
# [5] = biological target: Estrogen receptor (Homo sapiens) (UniProt P03372); experiment: qHTS assay to identify small molecule agonists of the estrogen receptor alpha (ER-alpha) signaling pathway in the presence of an antagonist (AID 1259383); also: top concentration of the series differs between compounds; nearly all actives have a fitted effect of over 15% in size
# Estrogen receptor (Homo sapiens), sequence (P03372 whole entry, looked up): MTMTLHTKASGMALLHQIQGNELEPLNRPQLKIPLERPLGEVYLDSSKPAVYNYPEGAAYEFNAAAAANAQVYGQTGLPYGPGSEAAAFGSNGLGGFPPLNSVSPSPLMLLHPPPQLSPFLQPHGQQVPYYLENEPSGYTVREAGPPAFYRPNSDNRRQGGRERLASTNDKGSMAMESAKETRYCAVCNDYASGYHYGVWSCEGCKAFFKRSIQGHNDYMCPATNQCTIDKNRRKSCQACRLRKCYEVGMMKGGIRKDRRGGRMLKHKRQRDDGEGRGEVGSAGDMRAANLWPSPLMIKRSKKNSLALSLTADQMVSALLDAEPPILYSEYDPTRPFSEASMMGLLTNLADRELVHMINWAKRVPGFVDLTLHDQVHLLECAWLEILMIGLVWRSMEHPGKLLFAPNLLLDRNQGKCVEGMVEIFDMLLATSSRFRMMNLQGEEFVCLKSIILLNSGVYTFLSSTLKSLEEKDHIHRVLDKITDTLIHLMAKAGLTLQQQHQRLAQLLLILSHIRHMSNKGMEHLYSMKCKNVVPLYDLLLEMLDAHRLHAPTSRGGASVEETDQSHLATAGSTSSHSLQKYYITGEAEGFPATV
# How it was run: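 Quantitative HTS confirmation: compounds titrated at 15 concentrations onto estrogen-deprived VM7Luc4E2 cells carrying a four-ERE luciferase construct, with ICI-182,780 present at 10.0nM final. Signal is luminescence after 22hr exposure.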
# [6] = qHTS assay to identify small molecule agonists or antagonists of the thyroid stimulating hormone receptor (TSHR) signaling pathway - wild type cell line counter screen (AID 1259384)
# How it was run: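 Wild-type Hek293 cells, 800/well, 18 h at 37C, then compound with Ro20-1724 for 30 min RT. cAMP by HTRF (cAMP-d2/anti-cAMP cryptate), 1 h RT, fluorescence read. 15 concentrations, triplicates.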
# [7] = qHTS assay to identify small molecule agonists of the estrogen receptor beta (ER-beta) signaling pathway - cell viability counter screen (AID 1259380; active = well fitted curve in the direction sought with a large enough effect in the repeat runs; an effect the other way counts as inactive or inconclusive; also: nearly all actives have a fitted effect of over 30% in size; also: potency is read from the fitted curve at half-maximal effect)
# How it was run: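 Measured: luminescence from CellTiter-Glo after 30 min at room temperature, added to wells already read for the LiveBLAzer FRET reporter (2 hr substrate); ER-beta-UAS-bla HEK293T cells had 16 hr compound treatment at 37C, 5% CO2.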
# [8] = biological target: Thyrotropin receptor (Homo sapiens) (UniProt P16473); experiment: qHTS assay to identify small molecule antagonists of the thyroid stimulating hormone receptor (TSHR) signaling pathway (AID 1259385); also: nearly all actives have a fitted effect of over 20% in size; also: potency is read from the fitted curve at half-maximal effect
# Thyrotropin receptor (Homo sapiens), sequence (P16473 whole entry, looked up): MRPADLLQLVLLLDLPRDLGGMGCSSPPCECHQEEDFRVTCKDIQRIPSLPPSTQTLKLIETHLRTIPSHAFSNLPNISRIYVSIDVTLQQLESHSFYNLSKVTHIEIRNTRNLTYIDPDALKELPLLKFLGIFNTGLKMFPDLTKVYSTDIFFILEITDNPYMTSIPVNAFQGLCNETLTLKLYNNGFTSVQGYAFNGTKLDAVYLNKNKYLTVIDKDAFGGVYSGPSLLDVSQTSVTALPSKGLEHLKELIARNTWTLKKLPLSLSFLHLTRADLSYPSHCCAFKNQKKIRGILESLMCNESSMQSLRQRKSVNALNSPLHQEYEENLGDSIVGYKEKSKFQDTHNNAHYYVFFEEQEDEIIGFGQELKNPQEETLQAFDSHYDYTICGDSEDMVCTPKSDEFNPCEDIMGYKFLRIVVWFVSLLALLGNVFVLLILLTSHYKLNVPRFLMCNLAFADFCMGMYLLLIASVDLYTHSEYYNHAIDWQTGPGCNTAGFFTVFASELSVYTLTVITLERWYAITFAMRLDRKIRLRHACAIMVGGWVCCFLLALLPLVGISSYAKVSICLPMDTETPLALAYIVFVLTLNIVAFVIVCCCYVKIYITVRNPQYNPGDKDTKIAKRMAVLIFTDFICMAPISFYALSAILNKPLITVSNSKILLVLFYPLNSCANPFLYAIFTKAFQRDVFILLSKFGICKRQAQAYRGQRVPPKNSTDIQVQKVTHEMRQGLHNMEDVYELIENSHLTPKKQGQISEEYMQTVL
# How it was run: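 TSHR-HEK293 cells (800/well) plated 18 h, then compounds with Ro20-1724 and TSH at 1.5 ng/mL final, 30 min at room temperature. cAMP quantified by HTRF (cAMP-d2/anti-cAMP-cryptate, 1 h); 15 concentrations in triplicate.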
# [9] = biological target: Estrogen receptor beta (Homo sapiens) (UniProt Q92731); experiment: qHTS assay to identify small molecule agonists of the estrogen receptor beta (ER-beta) signaling pathway (AID 1259377; active = well fitted activation curve with a large enough effect in the signal ratio in the repeat runs, not every such curve was filed as active; the % refers to the signal ratio)
# Estrogen receptor beta (Homo sapiens), sequence (Q92731 whole entry, looked up): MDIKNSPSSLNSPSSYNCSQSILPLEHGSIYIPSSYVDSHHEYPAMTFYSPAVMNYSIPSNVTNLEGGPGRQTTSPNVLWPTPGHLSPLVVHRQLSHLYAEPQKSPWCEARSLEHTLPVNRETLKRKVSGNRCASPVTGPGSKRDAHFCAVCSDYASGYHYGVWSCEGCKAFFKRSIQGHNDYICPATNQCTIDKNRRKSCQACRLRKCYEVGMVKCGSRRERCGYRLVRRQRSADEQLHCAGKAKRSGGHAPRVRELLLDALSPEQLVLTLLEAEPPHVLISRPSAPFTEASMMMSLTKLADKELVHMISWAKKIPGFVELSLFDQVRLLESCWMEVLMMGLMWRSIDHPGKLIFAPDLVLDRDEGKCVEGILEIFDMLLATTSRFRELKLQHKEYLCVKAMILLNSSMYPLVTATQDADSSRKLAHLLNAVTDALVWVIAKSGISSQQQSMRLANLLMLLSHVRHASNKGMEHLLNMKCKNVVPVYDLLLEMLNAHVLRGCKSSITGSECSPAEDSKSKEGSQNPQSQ
# How it was run: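 Beta-lactamase reporter readout: fluorescence of LiveBLAzer B/G FRET substrate after 2 h at room temperature, following 16 h compound treatment of ER-beta-UAS-bla HEK293T cells at 37C in 2% charcoal-stripped FBS medium.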
# [10] = biological target: Estrogen receptor beta (Homo sapiens) (UniProt Q92731); experiment: qHTS assay to identify small molecule antagonists of the estrogen receptor beta (ER-beta) signaling pathway (AID 1259378; active = well fitted inhibition curve with a large enough effect in the signal ratio in the repeat runs, not every such curve was filed as active; the % refers to the signal ratio)
# How it was run: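 ER-beta-UAS-bla HEK293T cells in 2% charcoal-stripped FBS medium treated with compound plus 1nM final 17-beta-estradiol for 16 hr at 37C. Beta-lactamase reporter read by FRET substrate fluorescence after 2 hours at room temperature.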
smiles,measurement,setting,value
COP(=S)(OC)Oc1ccc([N+](=O)[O-])cc1Cl,Potency,[1],inactive
same,Potency,[2],48.6 µM (active)
same,Potency,[3],inactive
same,Potency,[4],inactive
same,Potency,[5],inactive
same,outcome,[6],inactive
Cc1ccc(-c2c(Cl)nc(C#N)n2S(=O)(=O)N(C)C)cc1,Potency,[1],7.69 µM (active)
same,Potency,[2],48.5 µM (active)
same,Potency,[3],inactive
same,Potency,[5],inactive
CN(N=O)c1ccc([N+](=O)[O-])cc1,Potency,[1],inactive
same,Potency,[7],inactive
same,Potency,[5],inactive
Brc1ccc(Oc2ccccc2)cc1,Potency,[1],31.4 µM (active) and inactive
same,Potency,[2],inactive
same,Potency,[4],inactive
same,Potency,[5],inactive
same,Potency,[8],inactive
N#CCc1ccccc1,Potency,[9],inactive
same,Potency,[10],inactive
same,Potency,[2],inactive
same,Potency,[7],inactive
same,Potency,[4],inactive
same,Potency,[5],inactive
same,outcome,[6],inactive
same,Potency,[8],inactive
II,Potency,[1],inactive
same,Potency,[2],inactive
same,Potency,[3],inactive
same,Potency,[5],inactive
CNC(C)Cc1ccccc1OC (configuration not stated),Potency,[1],inactive
same,Potency,[2],inactive
same,Potency,[4],inactive
same,Potency,[5],inactive
same,Potency,[8],inactive
COc1nn(C(=O)NS(=O)(=O)c2ccccc2OC(F)(F)F)c(=O)n1C,Potency,[9],inactive
same,Potency,[10],inactive
same,Potency,[2],inactive
same,Potency,[7],inactive
same,Potency,[4],inactive
same,outcome,[6],inactive
O=S1OC[C@@H]2[C@H](CO1)[C@]1(Cl)C(Cl)=C(Cl)[C@@]2(Cl)C1(Cl)Cl (some centres not stated),Potency,[1],inactive
same,Potency,[2],inactive
same,Potency,[3],inactive
same,Potency,[4],inactive
same,Potency,[5],inactive
same,Potency,[8],inactive
O=C(CCl)c1ccc(Cl)cc1Cl,Potency,[1],5.96 µM (active)
same,Potency,[2],inactive and 29.8 µM (active)
same,Potency,[3],inactive
same,Potency,[5],inactive
same,outcome,[6],inactive
same,Potency,[8],23.7 µM (active)
O=C(Nc1ccccc1)Nc1ccnc(Cl)c1,Potency,[1],2.17 µM (active)
same,Potency,[2],61.1 µM (active)
same,Potency,[3],inactive
same,Potency,[4],inactive
CNP(=O)(OC)Oc1ccc(C(C)(C)C)cc1Cl (configuration not stated),Potency,[1],27.3 µM (active)
same,Potency,[2],inactive
same,Potency,[4],inactive
same,Potency,[5],inactive
same,outcome,[6],inactive
COCCOCCO,Potency,[1],27.3 µM (active)
same,Potency,[2],inactive
same,Potency,[4],inactive
same,Potency,[5],inactive
O=C(CBr)c1ccccc1,Potency,[1],34.6 µM (active)
same,Potency,[2],inactive
same,Potency,[7],inactive
same,Potency,[5],inactive
same,outcome,[6],inactive
same,Potency,[8],inactive
CC(=O)NC1CCSC1=O (configuration not stated),Potency,[1],inactive
same,Potency,[2],inactive
same,Potency,[3],inactive
same,Potency,[4],inactive
same,Potency,[5],inactive
same,outcome,[6],inactive
same,Potency,[8],inactive
CC1CC(CC2CCC(N)C(C)C2)CCC1N (configuration not stated),Potency,[2],27.8 µM (active)
same,Potency,[3],inactive
same,Potency,[5],inactive
same,Potency,[8],inactive
CC(c1ccc(O)cc1)(c1ccc(O)cc1)c1ccc(O)cc1,Potency,[5],inactive
Cc1c(F)c(F)c(COC(=O)C2C(/C=C(\Cl)C(F)(F)F)C2(C)C)c(F)c1F (configuration not stated),Potency,[9],inactive
same,Potency,[10],inactive
same,Potency,[2],inactive
same,Potency,[4],inactive
same,Potency,[5],inactive
same,outcome,[6],inactive
O=C(O)C(F)(F)C(F)(F)C(F)(F)C(F)(F)C(F)(F)C(F)(F)C(F)(F)C(F)(F)C(F)(F)F,Potency,[2],inactive
same,Potency,[7],10.9 µM (active)
same,Potency,[4],inactive
same,Potency,[5],inactive
same,outcome,[6],inactive
C/C(=C\c1ccccc1)[N+](=O)[O-],Potency,[2],24.3 µM (active)
same,Potency,[3],inactive
same,Potency,[4],inactive
same,Potency,[5],inactive
same,outcome,[6],inactive
CC(C)N(C(=O)COc1nnc(C(F)(F)F)s1)c1ccc(F)cc1,Potency,[9],inactive
same,Potency,[2],inactive
same,Potency,[4],inactive
same,Potency,[5],inactive
same,Potency,[8],inactive
CCOP(=O)(OCC)O/C(=C/Cl)c1ccc(Cl)cc1Cl,Potency,[7],inactive
same,Potency,[5],inactive
same,outcome,[6],inactive
O=C(O)C1(c2ccc3c(c2)OC[C@H](Cc2ccc(-c4ccccc4)cc2)[C@H]3O)CCCC1,Potency,[7],27.3 µM (active)
same,outcome,[6],inactive
O=C1NCN(c2ccccc2)C12CCN(CCCOc1ccc(F)cc1)CC2,Potency,[5],inactive
NC(=O)C(Cl)(Cl)Cl,Potency,[10],inactive
same,Potency,[2],inactive
same,Potency,[7],inactive
same,Potency,[5],inactive
same,outcome,[6],inactive
same,Potency,[8],inactive
